Data from PubChem BioAssay (NCATS).
Inconclusive results are not listed. Entries that show only a call come without a potency. A number with no mark means an inactive call. Activity calls are given as the source filed them. The call rests on the fitted dose curve; in most records, active means well fitted curve in the direction sought with a large enough effect; inconclusive means small, poorly fitted or top-dose-only effect, or another doubt; inactive means no such curve, though single readings can be large; an effect the other way counts as inactive or inconclusive.

Experiments:
[1] = qHTS of pediatric cancer cell lines to identify multiple opportunities for drug repurposing: Primary screen for Saos-2 cells (AID 1347097); further: nearly all actives have a fitted effect of over 40% in size; further: potency means the concentration at half of the fitted maximal effect
Method in brief: (§1)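 Cells plated at 500-1,000/well in growth medium, compounds added after 5 h. MIPE tested at 11 points (from 0.78 nM), NPC at 8 points (from 0.59 nM). CellTiter-Glo luminescence after 48 h; concentration-response curves from primary screen.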

[2] = qHTS of pediatric cancer cell lines to identify multiple opportunities for drug repurposing: Primary screen for SK-N-SH cells (AID 1347098); further: nearly all actives have a fitted effect of over 65% in size; further: potency means the concentration at half of the fitted maximal effect
Method in brief: (§2)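 Cells (500-1,000/well) rested 5 h, then received compounds for 48 h; metabolically active cells were measured by CellTiter-Glo luminescence. Final concentrations spanned up to 46 µM (MIPE, 11-point) or 0.59 nM-46 µM (NPC, 8-point) in primary screens, 11-point in follow-ups.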

[3] = qHTS of pediatric cancer cell lines to identify multiple opportunities for drug repurposing: Primary screen for NB1643 cells (AID 1347099); further: nearly all actives have a fitted effect of over 50% in size; further: potency means the concentration at half of the fitted maximal effect
Method in brief: as §1

[4] = qHTS of pediatric cancer cell lines to identify multiple opportunities for drug repurposing: Primary screen for LAN-5 cells (AID 1347100); further: potency means the concentration at half of the fitted maximal effect
Method in brief: (§3)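 Cells (500-1,000/well) in growth media were settled 5 h at 37 degrees C, then given compounds for 48 h. Viability was read as CellTiter-Glo luminescence. Primary runs used MIPE at 11 points (0.78 nM-46 µM) and NPC at 8 points (0.59 nM-46 µM); follow-ups used 11 points.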

[5] = qHTS of pediatric cancer cell lines to identify multiple opportunities for drug repurposing: Primary screen for BT-12 cells (AID 1347101); further: nearly all actives have a fitted effect of over 25% in size; further: potency means the concentration at half of the fitted maximal effect
Method in brief: as §2

[6] = qHTS of pediatric cancer cell lines to identify multiple opportunities for drug repurposing: Primary screen for Rh18 cells (AID 1347102); further: nearly all actives have a fitted effect of over 65% in size; further: potency means the concentration at half of the fitted maximal effect
Method in brief: as §3

[7] = qHTS of pediatric cancer cell lines to identify multiple opportunities for drug repurposing: Primary screen for OHS-50 cells (AID 1347103); further: nearly all actives have a fitted effect of over 40% in size; further: potency means the concentration at half of the fitted maximal effect
Method in brief: as §2

[8] = qHTS of pediatric cancer cell lines to identify multiple opportunities for drug repurposing: Primary screen for MG 63 (6-TG R) cells (AID 1347105); further: nearly all actives have a fitted effect of over 50% in size; further: potency means the concentration at half of the fitted maximal effect
Method in brief: as §1

[9] = qHTS of pediatric cancer cell lines to identify multiple opportunities for drug repurposing: Primary screen for control Hh wild type fibroblast cells (AID 1347106);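 further: series mostly up to about 46 µM; a drop in luminescence marks cytotoxicity and a rise apparent proliferation; nearly all actives have a fitted effect of over 55% in size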
Method in brief: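 Viability after 48 h compound treatment at 37C, 500-1,000 cells/well, read as ATP luminescence with CellTiter-Glo. Primary screens used 11-point (MIPE, 0.78 nM-46 µM) or 8-point (NPC, 0.59 nM-46 µM) final concentrations; follow-up screens used 11-point dilutions.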

[10] = qHTS of pediatric cancer cell lines to identify multiple opportunities for drug repurposing: Primary screen for RD cells (AID 1347104); further: nearly all actives have a fitted effect of over 55% in size
Method in brief: as §1

Row | Compound | Potency [1] | Potency [2] | Potency [3] | Potency [4] | Potency [5] | Potency [6] | Potency [7] | Potency [8] | Potency [9] | Potency [10]
1 | COC(=O)[C@@H]1CC2=CC(=O)CC[C@]2(C)[C@@]23O[C@@H]2C[C@@]2(C)[C@@H](CC[C@@]24CCC(=O)O4)[C@H]13 | inactive | inactive | inactive | inactive | inactive | inactive | inactive | inactive | inactive | 
2 | CCN1CCCC1=O | inactive | inactive | inactive | inactive | inactive | inactive |  | inactive | inactive | inactive
3 | N[C@@H](CCC(=O)N[C@@H](CS)C(=O)NCC(=O)O)C(=O)O | inactive | inactive | inactive | inactive | inactive | inactive | inactive | inactive | inactive | 
4 | COc1ccc(C2C(=O)c3ccccc3C2=O)cc1 | inactive | inactive | inactive | inactive | inactive | inactive | inactive | inactive | inactive | inactive
5 | C/C=C/c1ccc(OC)cc1 | inactive | inactive | inactive | inactive | inactive | inactive | inactive | inactive | inactive | 
6 | CC(C)n1nc(-c2cc3cc(O)ccc3[nH]2)c2c(N)ncnc21 | 4.22 µM (active) | 12.2 µM (active) | 21.1 µM (active) | 8.41 µM (active) | 1.23 µM (active) | 6.68 µM (active) | 0.437 µM (active) | 1.68 µM (active) |  | 
7 | CC1=C(C(=O)O)N2C(=O)[C@@H](NC(=O)[C@H](N)c3ccc(O)cc3)[C@H]2SC1 | inactive | inactive | inactive | inactive | inactive | inactive |  | inactive | inactive | inactive
8 | CN=C(NC#N)Nc1ccc(C2=NNC(=O)CC2C)cc1 (stereo not given) | inactive | inactive | inactive | inactive | inactive | inactive | inactive | inactive | inactive | 
9 | CCN1CCN(c2cc3c(cc2F)c(=O)c(C(=O)O)cn3C2CC2)CC1 | inactive | inactive | inactive | inactive | inactive | inactive | inactive | inactive |  | 
10 | CN=C(NC#N)NCCSCc1csc(N=C(N)N)n1 | inactive | inactive | inactive | inactive | inactive | inactive | inactive | inactive | inactive | inactive
11 | Cc1c(C(N)=O)cc([N+](=O)[O-])cc1[N+](=O)[O-] | inactive | inactive | inactive | inactive | inactive | inactive | inactive | inactive | inactive | 
12 | CC(=O)OCC(=O)[C@@]1(O)[C@H](C)C[C@H]2[C@@H]3CCC4=CC(=O)C=C[C@]4(C)[C@@]3(F)[C@@H](O)C[C@@]21C | inactive | inactive | inactive | inactive | inactive | inactive |  | inactive | inactive | inactive
13 | COC(=O)CCc1ccc(OCC(O)CNC(C)C)cc1 (stereo not given) | inactive | inactive | inactive | inactive | inactive | inactive | inactive | inactive | inactive | 
14 | Cc1c(N(C)CS(=O)(=O)O)c(=O)n(-c2ccccc2)n1C | inactive | inactive | inactive | inactive | inactive | inactive | inactive | inactive | inactive | inactive
15 | COc1cc(OC)cc(OC)c1 | inactive | inactive | inactive | inactive | inactive | inactive | inactive | inactive | inactive | 
16 | CC(=O)Oc1ccc(C(=C2CCCCC2)c2ccc(OC(C)=O)cc2)cc1 | inactive | inactive | inactive | inactive | inactive | inactive | inactive | inactive | inactive | inactive
17 | CC(=O)Nc1c(I)cc(I)c(C(=O)O)c1I | inactive | inactive | inactive | inactive | inactive | inactive | inactive |  | inactive | inactive
18 | CCCCC1=NC2(CCCC2)C(=O)N1Cc1ccc(-c2ccccc2-c2nn[nH]n2)cc1 | inactive | inactive | inactive | inactive | inactive | inactive | inactive | inactive | inactive | inactive
19 | O=C(O)CCCCC(=O)O | inactive | inactive | inactive | inactive | inactive | inactive | inactive | inactive | inactive | inactive
20 | CN(C)CC/C=C1/c2ccccc2COc2ccc(CC(=O)O)cc21 | inactive | inactive | inactive | inactive | inactive | inactive | inactive | inactive | inactive | inactive
21 | Cc1ccnc(NS(=O)(=O)c2ccc(N)cc2)n1 | inactive | inactive | inactive | inactive | inactive | inactive | inactive | inactive | inactive | inactive
